# Assay results: PubChem BioAssay AID1022 (Emory University Molecular Libraries Screening Center, 2008)
# “And” between values parts separate entries of the source, which are not always exact repeats. Equal values may be shown once. Hit rate of the full screen: of about 220,000 compounds, about 3,300 (1.5%) were called active.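 The calls were made as follows: active = compounds that cut the protein-peptide binding signal by more than 50% relative to plate controls in a single-dose test; inactive = the rest.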 This excerpt belongs to a sample that is enriched for actives. Some compounds were tested as several samples or in several runs, with calls that do not always agree.
# Target: Induced myeloid leukemia cell differentiation protein Mcl-1 (Homo sapiens) (UniProt Q07820)
# Sequence (Q07820 whole entry, looked up): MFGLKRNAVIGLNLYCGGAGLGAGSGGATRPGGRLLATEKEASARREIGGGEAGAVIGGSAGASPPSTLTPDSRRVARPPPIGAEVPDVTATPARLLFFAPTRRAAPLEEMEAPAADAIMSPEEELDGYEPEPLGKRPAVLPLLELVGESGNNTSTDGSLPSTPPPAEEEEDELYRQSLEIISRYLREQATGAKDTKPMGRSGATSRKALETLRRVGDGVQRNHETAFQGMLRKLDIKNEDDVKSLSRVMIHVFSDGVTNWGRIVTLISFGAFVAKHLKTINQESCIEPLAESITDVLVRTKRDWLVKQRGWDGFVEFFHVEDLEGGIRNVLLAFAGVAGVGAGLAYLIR
# Test: Mcl-1/Noxa binding inhibitors, primary screen, biochemical, TR-FRET, 1536-well (AID 1022);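 also: His-tagged Mcl-1 with rhodamine Noxa BH3 peptide and terbium anti-His antibody; 0% = Mcl-1 plus Noxa peptide wells and 100% = peptide-only wells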
# Details: TR-FRET Mcl-1/Noxa peptide binding, 2 h; at 21.7 µM; stronger effect = higher value
row,SMILES,inhibition
1,Cc1ccc2cc(/C=N/NC(=O)[C@@H]3CCCN3)c(Cl)nc2c1,5.95% (inactive)
2,O=C(Nc1ccc(Cl)cc1)/C(=C1\CCCN1)[N+](=O)[O-],9.38% (inactive)
3,CC1=C/C(=N\OS(=O)(=O)c2ccccc2)C=CC1=O,61.2% (active)
4,Cc1[nH]c2ccccc2c1/C=N\NC(=O)Cn1nnc(-c2ccccc2)n1,62.8% (active)
5,CCN(/N=C/c1ccc(N(C)C)cc1)c1nc2ccccc2[nH]1,81% (active)
6,COc1ccc(CCNCC(O)Cn2ccc3ccccc32)cc1OC (configuration not stated),15.7% (inactive)
7,N/C(=N\OC(=O)CCn1cccc(C(F)(F)F)c1=O)c1ccc(OC(F)(F)F)cc1,-5.59% (inactive)
8,Cc1nnc(SC(C(=O)c2ccccc2)c2ccccc2)[nH]c1=O (configuration not stated),-5.97% (inactive)
9,COC(=O)c1cn(C(=O)c2ccc(Cl)cc2)c2ccccc12,-1.27% (inactive)
10,Cc1cc(-c2n[nH]c(=S)n2/N=C/C(Br)=C/c2ccccc2)n[nH]1,59.6% (active)
11,CC(C)NC(=O)NNc1c(Cl)cncc1Cl,3.37% (inactive)
12,Cc1c(C(=O)N/N=C/c2ccccc2)[nH]c2c([N+](=O)[O-])cccc12,21% (inactive)
13,O=C(NCc1ccccn1)c1cc(-c2ccccc2Cl)on1,8.56% (inactive)
14,COc1ccc(/C=C/C(=O)Nc2ccc(C)cc2)cc1S(=O)(=O)N1CCOCC1,8.12% (inactive)
15,Cc1ccc(-c2nc(C)sc2CC(=O)O)cc1,6.4% (inactive)
16,COc1ccccc1/C=C/C=N/NC(=O)CN1CCN(Cc2ccccc2)CC1,0.78% (inactive)
17,Nc1ccc(N=Nc2ccccc2Cl)c(N)n1,10.8% (inactive)
18,CC1(C)CC(=O)C(N=Nc2c(F)cccc2F)=C(O)C1,-2.76% (inactive)
19,O=C(Cn1cnc2cc([N+](=O)[O-])ccc2c1=O)NC(=O)NCc1ccccc1,53.5% (active)
20,COc1ccc(OC)c(Nc2nc3ccccc3n3cnnc23)c1,16.9% (inactive)
21,CCOC(=O)Cn1c(N)c(C(=O)OC)sc1=S,5.93% (inactive)
22,Fc1ccc(NC(=S)N2CCc3[nH]c4ccccc4c3C2)cc1,14.9% (inactive)
23,CSc1ccc(NC(=O)/C=C/C(=O)O)cc1,14.6% (inactive)
24,CCOc1cc(/C=C(\C#N)c2nc(-c3cccs3)c(NC(C)=O)s2)ccc1O,24.5% (inactive)
25,Cc1cc2c(cc1C)N(Cc1ccccc1)C1=NCCCN12,-4.28% (inactive)
26,CCn1nc(C)c(/C=N/NC(=O)Cc2ccc(Cl)cc2)c1C,91.8% (active)

row,SMILES,inhibition
1,O=C(c1ccco1)N1CCN(CCOc2ccccc2)CC1,10.5% (inactive)
2,O=C(N/N=C/c1ccc([N+](=O)[O-])o1)c1cn(-c2ccccc2)nc1-c1ccc(F)cc1,65.5% (active)
3,CC1CN(c2nc(Nc3ccccc3)nc(N)c2[N+](=O)[O-])CC(C)O1 (configuration not stated),-24.5% (inactive)
4,COc1cc(/C=N\Nc2nc(-c3cccs3)c(NC(C)=O)s2)ccc1O,95.2% (active)
5,FC(F)(F)c1cccc(Nc2ncnc3ccccc23)c1,-37.6% (inactive)
6,O=C(NNC(=S)Nc1ccc(F)cc1)[C@H]1C[C@@H]1c1ccccc1,-82.4% (inactive)
7,CCN1C(=O)/C(=C2/Sc3ccccc3N2CCCS(=O)(=O)O)SC1=S,23% (inactive) and 61.3% (active)
8,Cn1c(SCC(=O)N2CCOCC2)nnc1-c1ccc2ncccc2c1,-9.25% (inactive)
9,Cc1c(NC(=O)c2cc(-c3ccc(Cl)s3)nc3ccccc23)c(=O)n(-c2ccccc2)n1C,-5.37% (inactive)
10,O=C(NCCCN1CCN(c2ccc(F)cc2)CC1)Nc1ccc([N+](=O)[O-])cc1,52% (active)
11,S=c1[nH]nc(-c2ccco2)n1/N=C/c1ccccc1,32.5% (inactive)
12,CCCCCn1c(=O)c(C(=O)OCC)c(Cl)c2ccccc21,-2.04% (inactive)
13,CCCCCCCN=C(C)c1ccccc1O,-3.31% (inactive)
14,Cc1ccc(Cn2c(NC(=O)c3ccco3)nc3ccccc32)cc1,1.28% (inactive)
15,Cc1ccc(C2Nc3ccccc3C(=O)N2CCN2CCNC2=O)cc1 (configuration not stated),-12.9% (inactive)
16,COc1cc2c(cc1O)[C@H](Cc1ccc(Oc3cc(C[C@@H]4NCCc5cc(OC)c(O)cc54)ccc3O)cc1)NCC2,64.4% (active)
17,CCOC(=O)c1c(CC(C)C)csc1/N=C/C1=C(O)CCCC1=O,-5.98% (inactive)
18,CCN(CC)c1ccc(/C=N/NC(=O)c2cnccn2)c(O)c1,15.6% (inactive)
19,C/C(=N\NC(=O)CC(C)C)c1c(C(F)(F)F)[nH]n(-c2nc3ccccc3s2)c1=O,-81.1% (inactive)
20,O=C(CSc1nnc(Nc2ccccc2)s1)Nc1cccnc1Cl,9.43% (inactive)
21,CC(NC(=O)C(=O)Nc1nccs1)c1ccccc1 (configuration not stated),-15.7% (inactive)
22,NC(=O)c1ccc(NC(=O)COC(=O)c2ccc([N+](=O)[O-])cc2)cc1,-10.3% (inactive)
23,Cc1cc(N2CCN(c3ccccc3)CC2)nc(N2CCOCC2)n1,14.2% (inactive)
24,O=C(CN1C(=O)/C(=C\c2ccccc2F)SC1=S)Nc1nc2ccccc2s1,11.5% (inactive)
25,COc1ccc(CC(=O)NCC(=O)N/N=C/c2cc(Br)ccc2OC)cc1,0.9% (inactive)
26,CCCCN(CC)CCCNC(=O)c1ccc(CSc2nc3ccncc3[nH]2)cc1,63% (active)
